Results on 40 sequences are retold here after the supplement of paper PMC6555819.

In one assay the test system is LXRa homodimer (NR concentration 270 nM). The assay is described as follows: PBM binding z-score (relative to random genomic background probes); higher = stronger binding; sequences stand for … in GC…GCGATTGACAGCGTAGAATGAAGG
The essentials: (§1)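 Regression normalization was applied to scanned fluorescence from custom Agilent 4×180K protein-binding microarrays. Before scanning, arrays were incubated 1 h with ligand-free nuclear receptor dimers, and binding was detected with antibodies against each partner (one per run). Binding z-scores use the random background probes as reference.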
On to TAGCCTAGGTCATTGGGCCACTATAGTACGCATC, for which the PBM binding z-score is 1.1.

For TAGCCTAGGACATTGGGCCAGTATAGTACGCATC, the PBM binding z-score was -0.544.

Turning to ATCTCTAGGTAAGACTCGGTTCAGTGAAGAACGC, the PBM binding z-score was found to be 0.614.

ACTAGCAGGCCAAGGGTCTCTCAAGATTAGTCCG registered a PBM binding z-score of -0.698.

On to CCTAGCAGGCCAGGGTCACTCTAGCATTTCGCTT, for which the PBM binding z-score is -0.629.

GCTTGTTGGTCAGTAAAAGGTCACACACCGGTCG yielded a PBM binding z-score of 4.58.

TCATATAGGTAAACAGGTGAAAGTGCGTAAGTTA: the PBM binding z-score stood at 0.37.

Regarding ATCTCTAGGCAAAGTTCAGTGAAAGATCGATAGA, the PBM binding z-score worked out at 0.839.

ATCTCTAGTTAAAGTTCAGTGAAAGATCGATAGA showed a PBM binding z-score of 2.94.

For the sequence CCGACTGGGGCAAAGGTTACTATACTCAGTACGA, the PBM binding z-score came to 0.145.

Sequence TCTTGCAGATCAAGCAGGTTAAGAAAGCCTGAGT returned a PBM binding z-score of -0.304.

CGTACTGGGCCATTCAGAGGTCATTGATCATATG: the PBM binding z-score was found to be 6.56.

Turning to CGACAAAGTTCAACTAAGGTAACGTAAAGCACGC, the PBM binding z-score was 3.44.

The sequence TCGGCTAGGTCAACGATGGTCAGCTAATCTGCTA returned a PBM binding z-score of -0.307.

In the case of AGAATGAGGTGACCAAAGATCAGGGAAACGCTTG, the PBM binding z-score is -0.26.

On to GCGACTGGGGCAAAGCAGGTTACGATAAGGTTGG, for which the PBM binding z-score was -0.718.

For the sequence TCAAATAGGTAATACAGGTGAAAGTCGGCATCTA, the PBM binding z-score came out at 0.418.

Turning to GTAACGAGGGCATTCGAGTTGATAGCATGGCGAT, the PBM binding z-score was -0.134.

CCTATTTGTTGACCATAAGGGCAACCGAAGCTCG showed a PBM binding z-score of 0.84.

CCGGCTAGGTCATGGTCAGCTAATCTACAGTATG: the PBM binding z-score stood at 0.191.

With CCAGACAGGTGAAAGGGAACTCAGTCTGGTACGC, the PBM binding z-score was -0.366.

Turning to CGAACTAGGTCATCCAGGGCAGTGAATACATTGA, the PBM binding z-score is 0.45.

Regarding CCGAGAAGGTTATGGGGCATTCAGGCAACGGTGA, the PBM binding z-score worked out at 0.000193.

As for TAGCCTAGGTCATTCAGGGGCCAGTATAGAAAGC, the PBM binding z-score was found to be 0.785.

Take CCGAGTAGGTTATGGGGCATGCAGGCAACGGTGA: the PBM binding z-score was -0.12.

Sequence GGAACGAGGGCAAGATGATAGCAGAGTTTGATGG came in with a PBM binding z-score of -0.287.

In turn, CGAACTAGGTCAGAACAGGACAGTGGAGGATGAT showed a PBM binding z-score of -0.201.

TCATATCGGTAAAGGTGAAAGTCGAACGATATGA: the PBM binding z-score is -0.173.

The sequence TCTAGCAGGCCAAAGGGTCACTCAAGAGGTACGG gave a PBM binding z-score of 0.121.

ATCGAAAGGTCGCGAGGTGAGTATACAGAAAGGC registered a PBM binding z-score of -0.00351.

For the sequence CGTCCAAGGTCAAGGTCATTGAAAGAGACTCGAA, the PBM binding z-score was 2.42.

Regarding CGTCAAAGTTCAGCTAAGGTAACGTAAAGCACGC, the PBM binding z-score stood at 1.68.

On to CCGAGTAGTTTATGGGGCATTCAGGCAACGGTGA, for which the PBM binding z-score was -0.197.

Turning to CCAGACAGGTGCGAAGGTAACTCAGCCTCGATTA, the PBM binding z-score was -0.34.

In the case of ACAGACAGGTGATGAAGGTAACTGAGGCTATCAT, the PBM binding z-score is -0.296.

For AGGCAAAGTTCATCTAGGTAACGTAAGATATGCT, the PBM binding z-score was 4.54.

Regarding AGAATGAGGTTATACGTTGATCAGGGAAGAAAGT, the PBM binding z-score stood at 0.234.

For TCTTGTAGATCAGCAGGTTAATAAAGCTGGCCAA, the PBM binding z-score is -0.0562.

Sequence GTACCAGGGTGAATAGGTCGTTGATGAGTAGGCG had a PBM binding z-score of -0.254.

On to CCGACAGGGGCAAAGGTTACCATACTCAGTACGA, for which the PBM binding z-score was -0.14.

The next assay has as its system LXRb:RXRa (NR concentration 270 nM, RXRa partner concentration 90 nM). The assay is described as above. In a few lines: as §1
The sequence TAGCCTAGGTCATTGGGCCACTATAGTACGCATC showed a PBM binding z-score of 3.05.

For TAGCCTAGGACATTGGGCCAGTATAGTACGCATC, the PBM binding z-score was -0.775.

ATCTCTAGGTAAGACTCGGTTCAGTGAAGAACGC: the PBM binding z-score came to 0.263.

In the case of ACTAGCAGGCCAAGGGTCTCTCAAGATTAGTCCG, the PBM binding z-score was -0.703.

As for CCTAGCAGGCCAGGGTCACTCTAGCATTTCGCTT, the PBM binding z-score was 1.71.

In turn, GCTTGTTGGTCAGTAAAAGGTCACACACCGGTCG gave a PBM binding z-score of 4.04.

Regarding TCATATAGGTAAACAGGTGAAAGTGCGTAAGTTA, the PBM binding z-score is 1.13.

As for ATCTCTAGGCAAAGTTCAGTGAAAGATCGATAGA, the PBM binding z-score came out at 0.819.

The sequence ATCTCTAGTTAAAGTTCAGTGAAAGATCGATAGA displayed a PBM binding z-score of 1.57.

CCGACTGGGGCAAAGGTTACTATACTCAGTACGA: the PBM binding z-score was determined as 1.83.

In turn, TCTTGCAGATCAAGCAGGTTAAGAAAGCCTGAGT showed a PBM binding z-score of 0.157.

As to CGTACTGGGCCATTCAGAGGTCATTGATCATATG, the PBM binding z-score was 3.9.

With CGACAAAGTTCAACTAAGGTAACGTAAAGCACGC, the PBM binding z-score was found to be 4.09.

For the sequence TCGGCTAGGTCAACGATGGTCAGCTAATCTGCTA, the PBM binding z-score came to 1.72.

On to AGAATGAGGTGACCAAAGATCAGGGAAACGCTTG, for which the PBM binding z-score was determined as 0.478.

In turn, GCGACTGGGGCAAAGCAGGTTACGATAAGGTTGG showed a PBM binding z-score of 0.363.

For the sequence TCAAATAGGTAATACAGGTGAAAGTCGGCATCTA, the PBM binding z-score came out at 0.892.

Turning to GTAACGAGGGCATTCGAGTTGATAGCATGGCGAT, the PBM binding z-score was found to be 0.286.

On to CCTATTTGTTGACCATAAGGGCAACCGAAGCTCG, for which the PBM binding z-score turned out to be 0.696.

CCGGCTAGGTCATGGTCAGCTAATCTACAGTATG came in with a PBM binding z-score of 1.89.

Take CCAGACAGGTGAAAGGGAACTCAGTCTGGTACGC: the PBM binding z-score was -0.0234.

CGAACTAGGTCATCCAGGGCAGTGAATACATTGA registered a PBM binding z-score of 2.11.

Take CCGAGAAGGTTATGGGGCATTCAGGCAACGGTGA: the PBM binding z-score amounted to 1.24.

Turning to TAGCCTAGGTCATTCAGGGGCCAGTATAGAAAGC, the PBM binding z-score was 3.2.

On to CCGAGTAGGTTATGGGGCATGCAGGCAACGGTGA, for which the PBM binding z-score is 0.502.

On to GGAACGAGGGCAAGATGATAGCAGAGTTTGATGG, for which the PBM binding z-score came out at 0.0342.

The sequence CGAACTAGGTCAGAACAGGACAGTGGAGGATGAT had a PBM binding z-score of 0.242.

TCATATCGGTAAAGGTGAAAGTCGAACGATATGA gave a PBM binding z-score of 1.35.

Sequence TCTAGCAGGCCAAAGGGTCACTCAAGAGGTACGG had a PBM binding z-score of 2.6.

The sequence ATCGAAAGGTCGCGAGGTGAGTATACAGAAAGGC yielded a PBM binding z-score of 3.19.

Sequence CGTCCAAGGTCAAGGTCATTGAAAGAGACTCGAA yielded a PBM binding z-score of 5.26.

On to CGTCAAAGTTCAGCTAAGGTAACGTAAAGCACGC, for which the PBM binding z-score was 2.31.

Consider CCGAGTAGTTTATGGGGCATTCAGGCAACGGTGA, for which the PBM binding z-score turned out to be 0.53.

With CCAGACAGGTGCGAAGGTAACTCAGCCTCGATTA, the PBM binding z-score is -0.424.

For ACAGACAGGTGATGAAGGTAACTGAGGCTATCAT, the PBM binding z-score was -0.234.

Turning to AGGCAAAGTTCATCTAGGTAACGTAAGATATGCT, the PBM binding z-score came to 3.71.

In turn, AGAATGAGGTTATACGTTGATCAGGGAAGAAAGT had a PBM binding z-score of 1.66.

In turn, TCTTGTAGATCAGCAGGTTAATAAAGCTGGCCAA displayed a PBM binding z-score of 0.223.

GTACCAGGGTGAATAGGTCGTTGATGAGTAGGCG had a PBM binding z-score of 0.582.

CCGACAGGGGCAAAGGTTACCATACTCAGTACGA came in with a PBM binding z-score of 2.73.
